Compounds with a hit are over-represented: about 17% of the library has one in this group of screens.
TDP1 cell CPT: qHTS for Inhibitors of human tyrosyl-DNA phosphodiesterase 1 (TDP1): qHTS in cells in presence of CPT; chicken DT40 Tdp1-/-;hTDP1 cells + 20 nM CPT, ATP luminescence, 48 h; Potency, µM (top dose mostly 46.2 µM), inactives show at the highest dose activity change, negative = growth inhibition, hits mostly inhibitors; 420,000 tested, 12% active; AID 686979, 2013; also: % is scaled to controls: 0 for no effect and ±100 for the full control effect; nearly all actives have a fitted effect of over 55% in size
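Cell growth measured by CellTiter-Glo luminescence after a minimum 48 h, 37 C compound exposure with 20 nM CPT in Tdp1-knockout DT40 cells stably expressing hTDP1, seeded 400/well; qHTS titration format.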
TDP1 inh: qHTS Assay for Inhibitors of Tyrosyl-DNA Phosphodiesterase (TDP1); recombinant TDP1, AlphaScreen DNA substrate cleavage; Potency, µM (series often up to 130 µM), inactives show at the highest dose activity change, negative = inhibition, actives largely listed as inhibitors; 350,000 tested, 0.28% active; AID 485290, 2010; also: % is scaled to controls: 0 for no effect and ±100 for the full control effect; nearly all actives have a fitted effect of over 40% in size
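Enzyme-compound mixtures sat 15 min at room temperature, followed by a 5 min reaction with 15 nM final substrate and 10 min with AlphaScreen beads. Recombinant human Tdp1 was used at 1 nM final.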
DT40 TDP1 no CPT: qHTS for Inhibitors of human tyrosyl-DNA phosphodiesterase 1 (TDP1): qHTS in cells in absence of CPT; Potency, µM (titrated, usually from 46.2 µM), inactives show at the top dose activity change, negative = growth inhibition, actives largely listed as inhibitors; 420,000 tested, 15% active; DT40 Tdp1-/- hTDP1 cells, no CPT, ATP luminescence, 48 h; also: % is scaled to controls: 0 for no effect and ±100 for the full control effect; nearly all actives have a fitted effect of over 55% in size
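DT40 Tdp1-/-;hTDP1 cells, no CPT (DMSO vehicle only), 400 cells/well; compounds pin-transferred; ≥48 hr, 37 °C; CellTiter-Glo 30 min RT dark, luminescence read.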
ClpP mod: qHTS Assay for Activators of ClpP; purified B. subtilis ClpP, FRET peptide cleavage, 20 min; Potency, µM (series often up to 57.5 µM), for inactives: at the top dose activity change, negative = active; ATP-dependent Clp protease proteolytic subunit (Bacillus subtilis (strain 168)), P80244; 340,000 tested, 1.9% active; active = well fitted falling curve with a large enough effect; inconclusive = small, poorly fitted or top-dose-only effect; inactive = no such curve, though single readings can be large or run the other way; also: the source files actives as falling curves though it sought activators and does not explain the sign; nearly all actives have a fitted effect of over 65% in size
Target sequence (P80244 whole entry, looked up): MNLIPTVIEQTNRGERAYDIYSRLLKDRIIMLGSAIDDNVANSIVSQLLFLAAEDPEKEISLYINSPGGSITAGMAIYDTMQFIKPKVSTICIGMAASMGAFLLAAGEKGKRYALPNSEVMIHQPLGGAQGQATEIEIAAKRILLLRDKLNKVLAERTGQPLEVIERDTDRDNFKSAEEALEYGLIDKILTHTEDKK
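Purified B. subtilis ClpP, 10 microg/mL final in Tris/HCl pH8 with KCl, BSA, glycerol and Tween-20, cleaved an Abz/nitrotyrosine-quenched decapeptide. Fluorescence (ex 320, em 430) was read at 0 and 20 min at room temperature. Delta was normalized to 5.8 microM ADEP and DMSO/no-enzyme controls.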
The depositor's hits bear a star; ? = inconclusive; · = not tested or not shown; [ ] = remark or other dose. Unless noted, calls follow the shape of the dose curve; as a rule, active = well fitted curve in the direction sought with a large enough effect; inconclusive = small, poorly fitted or top-dose-only effect, or another doubt; inactive = no such curve, though single readings can be large; an effect the other way counts as inactive or inconclusive. Potency is read from the fitted curve at half-maximal effect.

SMILES	TDP1 cell CPT	TDP1 inh	DT40 TDP1 no CPT	ClpP mod
COc1ccc(CN(C)C(=O)CCl)cc1	2.31µM*	1.3%	2.59µM*	0.8%
O=S(=O)(c1ccc(Br)cc1)c1nc(-c2ccco2)oc1SCc1ccccc1F	?	0.0%	?	-8.1%
O=C(Cn1ccc(NC(=O)OCc2ccccc2)nc1=O)NCCc1c[nH]c2ccccc12	?	3.8%	?	1.2%
CCCN1C(=O)SC(CC(=O)Nc2cccc3ccccc23)C1=O (centres undefined)	16.4µM*	4.2%[56.1 µM]	16.4µM*	-4.4%
Cc1cccc(CCNC(=O)CCc2c(C)nc3c(c(C)nn3-c3ccccc3)c2C)c1	11.6µM*	0.0%	14.6µM*	31.6µM*
S=C(NC1CCCC1)N1CCN(c2cccc(Cl)c2)CC1	?	3.7%	?	-1.0%
Cc1ccc(S(=O)(=O)N2C[C@H]3N(C(=O)OC(C)C)N(C(=O)OC(C)C)C[C@H](OC(=O)Nc4cccs4)[C@@]3(O)C2)cc1	?	·	23.1µM*	-0.8%
CCN(CC)C(=O)c1ccc2c3c(cccc13)C(=O)N(CCc1ccc(OC)c(OC)c1)C2=O	8.2µM*	5.6%	8.2µM*	1.2%
CCOC(=O)c1c(S(=O)(=O)NCC(=O)Nc2cccc(C)c2)c(C)n(C)c1C	1.5%	5.2%	16.5%	0.3%
CCOC(=O)OCC1OC(c2ccc(C(C)=O)cc2)C=CC1OC(=O)OCC (centres undefined)	·	9.0%[21 µM]	·	·
COc1ccc(CNC(=O)c2cccc3c(-c4ccc(F)c(F)c4)coc23)cc1OC	20.6µM*	·	11.6µM*	-13.6%
